High-throughput results as filed in PubChem.
An excerpt weighted towards active compounds, which were near 1.6% of everything screened.
KCNQ2 inh = inhibitors of rat KCNQ2 potassium channel; O88943; CHO-K1 KCNQ2, FluxOR thallium flux, 20 min; active compounds read low; B-score at 10 µM; 310,000 tested, 1.1% active; AID 2156;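 active means fluorescence ratio B-score at most minus 3 library SDs, with starting brightness B-score within 2 library SDs, cut at about -5.5 in these data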
KCNQ2 pot = potentiators of rat KCNQ2 potassium channel; O88943; CHO-K1 KCNQ2, FluxOR thallium flux fluorescence; active compounds read high; B-score at 10 µM; 310,000 tested, 0.54% active; AID 2239;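 active means fluorescence ratio B-score at least 3 SD of library B-scores, with initial fluorescence B-score within 3 of them, cut at about 5.3 in these data; same plate scores as AID 2156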;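 further: B-score of peak minus minimum over baseline fluorescence ratio after K+ and Tl+ stimulus; positive B-score means potentiation of KCNQ2 with more thallium influx and brighter signal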
An asterisk follows results filed as active; i = inactive; / = not tested or not shown.

SMILES	KCNQ2 inh	KCNQ2 pot
CCCc1cc(C(=O)N2CCN(c3ccccc3C)CC2)cs1	-5.7*	-5.7
COc1ccc(C(=O)Nc2cc(OC)ccc2OC)cc1	i	0.02
Fc1ccccc1-c1nc(-c2ccc(Cl)cc2)no1	i	/
Cc1ccn2c(c1)nc(=O)c1cc(S(=O)(=O)N3CCOCC3)ccc12	i	/
Cc1cccc(/C=N\NC(=O)c2ccc(Cl)cc2)c1O	i	2.5
O=C(COC(=O)c1ccc(Br)cc1)Nc1ccccc1Br	i	/
Oc1ccc(-c2nc3ccccn3c2NCc2ccco2)cc1	-5.8*	-5.8
O=C(NC1CCCCC1)C(c1ccc(O)c(O)c1)N(C(=O)Cn1nnc2ccccc21)c1cccc(O)c1 (centres undefined)	i	/
CNC(=S)N1CCC(NC(=O)C(Cc2ccccc2)NC(C)=O)CC1 (centres undefined)	i	1.9
O=C(CNC(=O)c1ccccc1F)Nc1ccccc1C(F)(F)F	i	/
CC(C)(C)OC(=O)N1CCC(CC2CC(c3cccc(Br)c3)=NO2)(C(=O)NCC2CCCCC2)CC1 (centres undefined)	-8.1*	-8.1
C=CCn1c(=O)c(C(=O)Nc2ccccc2S(N)(=O)=O)c(O)c2ccccc21	i	5.7*
CC(C)CCOP(=O)(c1ccc(N(C)C)cc1)C(O)c1c(Cl)cccc1Cl (centres undefined)	-5.6*	-5.6
CCOC(=O)c1cnc(SC2CCc3ccccc3C2=O)nc1N (centres undefined)	i	/
O=C(NCCC1CCCCN1S(=O)(=O)c1ccc(F)cc1)C(=O)Nc1ccccc1 (centres undefined)	i	/
Cc1nn2c(SCC(=O)c3cccs3)cc(C(C)(C)C)nc2c1-c1ccccc1	i	20*
CCc1cc(=O)oc2cc(OC(=O)c3ccco3)ccc12	i	/
O=C1CN(S(=O)(=O)c2ccc(Br)cc2)c2ccccc2N1	i	/
COc1ccc(-c2c[n+](CC(=O)OC3CC(C)CCC3C(C)C)c3n2CCC3)cc1 (centres undefined)	i	0.47
Cc1ccc(-n2nnnc2-c2ccccc2)cc1	i	/
COc1ccc(-c2nc(=S)[nH][nH]2)cc1	-8.4*	-8.4
COc1cc(C)c(C(=O)Oc2cc(C)c(C(=O)O)c(O)c2C)c(O)c1C	i	5.2
COc1ccc(CNCCC(c2ccc(F)cc2)c2ccc(OC)cc2)cc1 (centres undefined)	i	/
Cc1ccccc1-n1c(SCC(=O)O)nc2sc3c(c2c1=O)CCCC3	i	/
COc1ccc(-n2c(-c3ccc(Cl)cc3)c[n+]3c2CCc2ccccc2-3)cc1	i	/
SMILES	KCNQ2 inh	KCNQ2 pot
CCCCc1ccc(NS(=O)(=O)c2cccs2)cc1	-5.9*	-5.9
CCn1c(CC(=O)Nc2ccc(C)cc2)nnc1SCC(=O)NCc1ccccc1	i	/
C/C(CCC(C)C)=N\NC(=S)NCc1ccccc1	i	/
CCOc1ccc(OCc2ccc(C(=O)N3CCc4ccccc4C3)o2)cc1	-6.1*	-6.1
CCc1cc(SC#N)cc(CC)c1NC(=O)CCl	i	5.3*
CCC(=O)Nc1cc2c3c(c1)CCC(=O)N3CCC2	i	/
O=C(NCCCN1CCOCC1)C(=O)NCc1ccccc1Cl	i	/
Oc1ccccc1CN(Cc1ccco1)CC(O)COCc1ccc(Cl)cc1 (centres undefined)	-6.1*	-6.1
COc1ccc(S(=O)(=O)N(CC(=O)NC2CC2)c2ccc(C)cc2)cc1OC	i	0.11
O=C(CCc1ccccc1)NC1CCSC1=O (centres undefined)	i	0.52
CNS(=O)(=O)c1cc(-c2nnc(N3CCOCC3)c3ccccc23)ccc1C	i	/
Cc1ccc(-c2c(C(=O)NCc3ccc(F)cc3)oc(=O)c3ccccc23)cc1	i	9.2*
N#C/C(=C\c1cc(Br)ccc1F)C(=O)NC1CC1	-6.1*	-6.1
CC(C)(C)C1CCC(=NOC(=O)c2ccc(F)cc2)CC1 (centres undefined)	i	1.2
CC(=O)Nc1ccc(N2C(C(C)=O)=NN(c3ccccc3)C2c2cccs2)cc1 (centres undefined)	i	0.02
COc1ccc(CNc2ncc(-c3ccc(F)cc3)n2C)c2ccccc12	-6.2*	-6.2
Clc1ccccc1CN(Cc1ccccc1)C(c1cccs1)c1nnnn1C1CCCC1 (centres undefined)	-5.8*	-5.8
O=C(CC1SC(=Nc2ccccc2)N(CCc2ccccn2)C1=O)Nc1ccc(F)cc1 (centres undefined)	i	0.03
CC(Oc1cccc(Cl)c1)C(=O)Nc1cc(S(=O)(=O)N2CCCCC2)ccc1N1CCOCC1 (centres undefined)	-7.6*	-7.6
CCc1ccc(OCCNC(=O)c2ccccc2SCc2ccccc2)cc1	i	/
CC(C)C(NC(=O)OCc1ccccc1)C(=O)N1CCOCCOCCOCC1 (centres undefined)	i	2.2
COc1ccc(OC)c(S(=O)(=O)N2CCCC(C(=O)N3CCCCCC3)C2)c1 (centres undefined)	i	/
O=C(CC1OC(=O)c2ccccc21)Nc1cc(Cl)ccc1N1CCCC1 (centres undefined)	i	0.63
Cc1ccc(S(=O)(=O)N2CCN=C2SCc2ccc(Cl)c(Cl)c2)cc1	i	/
CN(C)/N=C/C=C1\CCC/C(=C\c2ccc(F)c(F)c2)C1=O	-7.1*	-7.1
SMILES	KCNQ2 inh	KCNQ2 pot
CC(C)(C)c1nc2ccccc2c2nnc(SCC(=O)NCc3ccco3)n12	-6.5*	-6.5
COc1ccc(NS(=O)(=O)c2cc(NC(=O)[C@@H](NC(=O)c3ccccc3)C(C)C)ccc2C)cc1	i	/
CCn1cc(CCCC(=O)NCc2ccccc2OC)c2ccccc21	i	/
O=C(Cn1nc(-c2ccccc2)nc1-c1ccccc1)OC1CCCCC1	-6.1*	-6.1
O=C(COc1ccc(S(=O)(=O)N2CCCC2)cc1)NCC1CCCO1 (centres undefined)	i	1.1
Cc1ccccc1NC(=O)CC1SC(=Nc2ccc(O)cc2)NC1=O (centres undefined)	i	0.93
OC(CNCc1ccco1)COc1ccccc1 (centres undefined)	i	/
CCOC(=O)c1ccc(N2C(=O)C(C)=C(C)C2=O)cc1	i	/
CCN(CC)S(=O)(=O)c1ccc(N2CCN(C)CC2)c(NC(=O)Nc2ccc(C)cc2)c1	i	/
CCN1/C(=C/c2ccc3ccccc3[n+]2CCCS(=O)(=O)[O-])C=Cc2cc(C)ccc21	i	0.41
CCCc1ccc(OCc2ccc(C(=O)O)o2)c(OC)c1	i	0.16
CC1(CCc2ccccc2)NC(=S)N(c2ccc(Cl)cc2)N1 (centres undefined)	i	/
O=C(NCc1ccccc1Cl)c1cc(C(=O)C2CC2)c[nH]1	i	/
O=C(O)CSc1nnc(-c2cccc(S(=O)(=O)N3CCOCC3)c2)n1-c1cccc(Cl)c1	i	/
Cc1cc(C(=O)N[C@H](c2ccccc2)[C@@]2(C)C[C@@H]2[C@@H](C)C(=O)Nc2ccc3ccccc3c2)n(C)n1	i	/
Cc1cc(=O)c2cc(Br)ccc2n1CC(=O)NCc1ccccc1	-8.3*	-8.3
COc1ccccc1CN(C)C(=O)C(c1ccccc1)c1ccccc1	-5.6*	-5.6
C/C(=N\OCC(=O)Nc1c(C)cc(C)cc1C)c1ccc2c(c1)OCCO2	i	8.1*
O=C(NCc1ccc2c(c1)OCO2)C1CCN(S(=O)(=O)c2ccc(Br)s2)CC1	i	17*
CN1CCN(NC(=O)c2cc(-c3ccc(Br)s3)nc3ccccc23)CC1	-5.7*	-5.7
Cc1cc(C)c2c(N)c(C(=O)N3CCc4ccccc4C3)sc2n1	-7.7*	-7.7
O=C(CCN1CCOCC1)N1c2ccccc2Sc2ccc(Cl)cc21	i	/
